This passage reports binding signal results from article PMC7819943, “Rice protein-binding microarrays: a tool to detect cis-acting elements near promoter regions in rice”.

The full ranking holds about 68,000 sequences; the median of “fluorescence intensity (a.u.)” is about 9,100, and the highest 2% start at about 16,000. Only a selection was taken, and the highest values are over-represented in it overall.

Chain of OsWRKY34 (Q0JBA9 entry or part of it): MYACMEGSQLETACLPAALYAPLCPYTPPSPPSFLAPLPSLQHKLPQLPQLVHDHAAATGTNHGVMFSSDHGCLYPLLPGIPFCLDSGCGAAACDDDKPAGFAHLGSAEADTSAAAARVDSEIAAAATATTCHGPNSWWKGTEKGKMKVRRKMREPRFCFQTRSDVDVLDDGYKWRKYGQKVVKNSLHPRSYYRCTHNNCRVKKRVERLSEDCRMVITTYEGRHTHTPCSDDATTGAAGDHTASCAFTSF

This assay addresses OsWRKY34 (Oryza sativa, UniProt Q0JBA9 1-250). In words: protein-binding microarray (RPBM); PBS, 2% BSA, 51.3 ng/ul salmon testes DNA, 50 uM zinc acetate, 200 nM TF, 25 C, 1 h; high values mean tight binding. The conditions noted are these: protein: recombinant; tags: N-terminal polyhistidine and DsRed monomer fusion (pET32a); label: CyDye5-dUTP incorporated in the synthesized complementary strand; 3' TTTTT single-stranded linker to array surface; dsDNA, one strand shown. The procedure, abridged:
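Transcription factors were each fused at the N-terminus to a polyhistidine tag plus DsRed and expressed in E. coli BL21-CodonPlus before Ni–NTA purification. Binding to a double-stranded custom Agilent array was carried out with 200 nM protein at 25 °C for 1 h in PBS, 2% BSA, salmon testes DNA and 50 µM zinc acetate. The binding signal is per-feature fluorescence intensity, in arbitrary units, on an Axon 4000B scanner.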
For the sequence “TCGTTTGGTTGGCGGGAGTTTTAAGAGGGATTAGGAGTTTCGGAGTCACCTAGTGCAG”, the binding signal was 9020 fluorescence intensity (a.u.).

For the sequence “TATACCTCTCTCTCTCTCTCTCTCTCTCTCTCTCTCTCTTCGGAGTCACCTAGTGCAG”, the binding signal was 8280 fluorescence intensity (a.u.).

As for “GTGCTCATCCGCCTCCTCGGGTCGTCTCCATCGACCTCCTCGGAGTCACCTAGTGCAG”, the binding signal was 9120 fluorescence intensity (a.u.).

As for “CTTTCTTTTTCCTTCTCTCTCTCTTTTCTTTCTTTTCTTTCGGAGTCACCTAGTGCAG”, the binding signal was 13600 fluorescence intensity (a.u.).

Turning to “CCTTTTGTTTTTGGGGCTTGTAGTTTTTGGAAATTTGGGGCGGAGTCACCTAGTGCAG”, the binding signal is 18300 fluorescence intensity (a.u.).

Turning to “ACCACTTAATCTTTATCTTTGTTAGATTCATTACTACTATCGGAGTCACCTAGTGCAG”, the binding signal is 8310 fluorescence intensity (a.u.).

Consider “CTCTCCATCCGCTCGCGGCTCGCGCTCGCCCATCCAATCCCGGAGTCACCTAGTGCAG”, for which the binding signal was 10600 fluorescence intensity (a.u.).

For the sequence “GTTTCATAATCCTGTGTTCTTTTTGTTTACTATGGTTTTGCGGAGTCACCTAGTGCAG”, the binding signal was 11000 fluorescence intensity (a.u.).

In the case of “GGTGGTGCGCGAGCGTCGGCGGTCGGCGGGAGGGCGGGAGCGGAGTCACCTAGTGCAG”, the binding signal was 9180 fluorescence intensity (a.u.).

In the case of “GAACCTAGAAATATTGTCTGTTTTCCTGCCGAACTGAACTCGGAGTCACCTAGTGCAG”, the binding signal is 9900 fluorescence intensity (a.u.).

As for “ACTGCTTTGTTCTATTTGATTATTTTTTTACTCATCAGATCGGAGTCACCTAGTGCAG”, the binding signal is 15900 fluorescence intensity (a.u.).

With “CTGGGGTTGGCCTGGGCTGATATATGTTTGGCGCTCAAAACGGAGTCACCTAGTGCAG”, the binding signal is 11100 fluorescence intensity (a.u.).

Consider “AATCTAACGGGTGGGTCTCATGTATTGATGAGGAAGAAGACGGAGTCACCTAGTGCAG”, for which the binding signal is 20800 fluorescence intensity (a.u.).

“TTTATTTTTTTTGTTACTTTTGGGATAAATTTACAATTACCGGAGTCACCTAGTGCAG”: the binding signal was 9060 fluorescence intensity (a.u.).

For “GGCGGGGCGGCGGAGGTGGTGGTGGGGAGGGCGAGAGATGCGGAGTCACCTAGTGCAG”, the binding signal is 23400 fluorescence intensity (a.u.).

Turning to “ATTGTTCGTCGAACTTTATCATATTATTAATCATCATATACGGAGTCACCTAGTGCAG”, the binding signal was 8960 fluorescence intensity (a.u.).

With “TCTAGATTTATCCCCATTTTTGGCTGGGCCTTCTATTTAACGGAGTCACCTAGTGCAG”, the binding signal was 8720 fluorescence intensity (a.u.).

As for “GGGGAGGTGGAGATGAGATGAGGCGGCGGGGTGGCGGTGGCGGAGTCACCTAGTGCAG”, the binding signal is 13700 fluorescence intensity (a.u.).

For “AACTATTTTTTTATGGGTTTGTTGTGTAGATCATGTAGCACGGAGTCACCTAGTGCAG”, the binding signal is 11100 fluorescence intensity (a.u.).

Take “TGTGCGCGTGTTGTTTTTTTGGCTTCTTTTTCGCTTGCCACGGAGTCACCTAGTGCAG”: the binding signal is 11400 fluorescence intensity (a.u.).

Turning to “TCGCCGGCGGAGGAGTTGGTGTGGAGAGGGCGGGGAGATGCGGAGTCACCTAGTGCAG”, the binding signal was 9560 fluorescence intensity (a.u.).

As to “CTATCGTCATCCTCGCGATCGCCGCATTCATCCATCCACTCGGAGTCACCTAGTGCAG”, the binding signal is 12800 fluorescence intensity (a.u.).

Consider “CGATCGGGCCGCGGCGCGAGGGAGGGGATCGGTGCGCGCGCGGAGTCACCTAGTGCAG”, for which the binding signal is 8060 fluorescence intensity (a.u.).

Regarding “TAAATCCACGACCCTTCAGCTATCTATCTCAGCTCCAATCCGGAGTCACCTAGTGCAG”, the binding signal was 8170 fluorescence intensity (a.u.).

Take “CACTAAACGGCCAAAATCTTCCATCGTATAGTTACGTCACCGGAGTCACCTAGTGCAG”: the binding signal was 8410 fluorescence intensity (a.u.).

Turning to “CTGATTTTCATTTGAGAACAAAGTTTCTACGCATATTACCCGGAGTCACCTAGTGCAG”, the binding signal is 8240 fluorescence intensity (a.u.).

As for “AGGTCATCGCAGGGCTCCTCTCCATCGCAGCCGCTCCAGCCGGAGTCACCTAGTGCAG”, the binding signal is 8910 fluorescence intensity (a.u.).

As to “CACTCTGCAGCTCTGCTCGTTTTGCACACGGGTGACTCGTCGGAGTCACCTAGTGCAG”, the binding signal was 9700 fluorescence intensity (a.u.).

In the case of “CAACCCCACCGCCGCCGCCGCAAACCGTCTCGCCGTCGCCCGGAGTCACCTAGTGCAG”, the binding signal is 11600 fluorescence intensity (a.u.).

Take “GTTCCAGCTTCATGCATGCACACACACAGTAGCTCGTGCTCGGAGTCACCTAGTGCAG”: the binding signal was 29300 fluorescence intensity (a.u.).

On to “TCGATCGGTTGGTTGGTTGGTTTTGTTGGATTTTTTTCCTCGGAGTCACCTAGTGCAG”, for which the binding signal is 18700 fluorescence intensity (a.u.).

As to “CTCCGGGGAATATCTATGGGTCTTGTGGGTGTAGGGAGGACGGAGTCACCTAGTGCAG”, the binding signal was 8770 fluorescence intensity (a.u.).

For the sequence “GCTTCTACAATCGGATGGATTCACCATTGATTCTCGTTTTCGGAGTCACCTAGTGCAG”, the binding signal was 8940 fluorescence intensity (a.u.).

Turning to “GAATTCTTGTGTTCCAAGCATTTCGATTTGCTCCTCTCTTCGGAGTCACCTAGTGCAG”, the binding signal is 9020 fluorescence intensity (a.u.).

As to “CGGTGGTGGTGGTGGTGCCTTGGCTAGTTTGGCCGGCGCGCGGAGTCACCTAGTGCAG”, the binding signal is 14300 fluorescence intensity (a.u.).

For “CTTCCAGGCAGTTGTTCTGTATCCTCTTCTTGTTGCAACACGGAGTCACCTAGTGCAG”, the binding signal is 8920 fluorescence intensity (a.u.).

Take “AGTTCTTGGAGTCACATGGTTGGTGGTGGTGTGGGCAGTTCGGAGTCACCTAGTGCAG”: the binding signal is 14200 fluorescence intensity (a.u.).

For “CAACCTCACCTACTTCCACTTCCTCGACACCAACGGCGTCCGGAGTCACCTAGTGCAG”, the binding signal is 9590 fluorescence intensity (a.u.).

With “TCTTCTTTTGTTGTCTTCTGCTATCCAATCTCTTGTCAAACGGAGTCACCTAGTGCAG”, the binding signal was 10500 fluorescence intensity (a.u.).

On to “GGGTGAGTAATATCTGGTTTTTGGGTTTAGGGCGGTAATTCGGAGTCACCTAGTGCAG”, for which the binding signal was 17700 fluorescence intensity (a.u.).

Take “TGACAATGGTGTTGCATCTCCAAAGCTGCAGAAACAAACACGGAGTCACCTAGTGCAG”: the binding signal is 48300 fluorescence intensity (a.u.).

For the sequence “TAAGATAAACGGTCAAACATTTGCTAAAAAGTCAACGGTGCGGAGTCACCTAGTGCAG”, the binding signal was 17300 fluorescence intensity (a.u.).

As for “ATCCAATGGTATAATTTTTTTAGGGAAGGGTTTTTTTTTCCGGAGTCACCTAGTGCAG”, the binding signal is 12600 fluorescence intensity (a.u.).

On to “GGGCCTATAACTGTAGTTCCATCACGTCTCTCTGTACGTTCGGAGTCACCTAGTGCAG”, for which the binding signal was 8820 fluorescence intensity (a.u.).

For the sequence “ATGGATGGGGATTCATTTGTTTGGTGAGTAGTGGTCGGGTCGGAGTCACCTAGTGCAG”, the binding signal is 9800 fluorescence intensity (a.u.).

Take “CAGTGTCCGTTTTCTCCGACAAACTCGGCGTGGCCACAGTCGGAGTCACCTAGTGCAG”: the binding signal is 9840 fluorescence intensity (a.u.).
